Measurements published in the supplement of paper PMC4709259.
Structures can show the parent of a compound that is named as a salt. ± gives the standard deviation.

Legend:
Jurkat [1] = assay: mean cell size (FSC-A) relative to DMSO control (fraction of control); higher = larger cells; settings: 48 h
Summary of the method: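 Jurkat cells at 600 cells/µl were incubated for 1 h and then treated for 48h with the Enzo Screen-Well FDA Approved Drug Library v2.0 at 25µM, with DMSO at 0.9% (v/v) final. Compounds that reduced counts below 20% of controls were retested in 10-fold dilutions down to 25nM. Cell count and mean cell size, taken as forward scatter area, were measured by flow cytometry relative to solvent-only controls. Each plate carried 6-12 controls, and values are means of 3 biological replicates.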

Jurkat [2] = assay: cell count relative to DMSO control (fraction of control); higher = more cells (less growth inhibition); settings: 48 h

## N[C@@H]1C[C@H]1c1ccccc1.N[C@H]1C[C@@H]1c1ccccc1 [Tranylcypromine Hemisulfate] (concentration: 25 µM)
Jurkat [1]
  mean cell size: 0.926 ± 0.0078
Jurkat [2]
  cell count: 0.931 ± 0.063

## COc1cccc(C2(O)CCCCC2CN(C)C)c1 (stereo unspecified) [Tramadol·HCl] (concentration: 25 µM)
Jurkat [1]
  mean cell size: 0.938 ± 0.042
Jurkat [2]
  cell count: 0.58 ± 0.18

## CN1[C@@H]2CC[C@H]1C[C@@H](OC(=O)C(CO)c1ccccc1)C2 (stereo partly specified) [Atropine Sulfate Monohydrate] (concentration: 25 µM)
Jurkat [1]
  mean cell size: 0.974 ± 0.017
Jurkat [2]
  cell count: 0.677 ± 0.057

## COc1cc2c(c(OC)c1OC)-c1ccc(OC)c(=O)cc1[C@@H](NC(C)=O)CC2 [Colchicine] (concentration: 25 nM)
Jurkat [1]
  mean cell size: 0.967 ± 0.026
Jurkat [2]
  cell count: 0.071 ± 0.007

## CC(NC(C)(C)C)C(=O)c1cccc(Cl)c1 (stereo unspecified) [Bupropion] (concentration: 25 µM)
Jurkat [1]
  mean cell size: 0.935 ± 0.011
Jurkat [2]
  cell count: 0.696 ± 0.15

## O=c1[nH]c2ccccc2n1C1CCN(CCCC(c2ccc(F)cc2)c2ccc(F)cc2)CC1 [Pimozide] (concentration: 2.5 µM)
Jurkat [1]
  mean cell size: 1.08 ± 0.033
Jurkat [2]
  cell count: 0.663 ± 0.14

## C=CCN1C[C@H](C(=O)N(CCCN(C)C)C(=O)NCC)C[C@@H]2c3cccc4[nH]cc(c34)C[C@H]21 [Cabergoline] (concentration: 25 µM)
Jurkat [1]
  mean cell size: 0.889 ± 0.02
Jurkat [2]
  cell count: 0.234 ± 0.08

## N[C@@H](Cc1ccc(N(CCCl)CCCl)cc1)C(=O)O [Melphalan] (concentration: 250 nM)
Jurkat [1]
  mean cell size: 1.02 ± 0.022
Jurkat [2]
  cell count: 0.46 ± 0.08
